Assay outcomes deposited in PubChem by National Center for Advancing Translational Sciences (NCATS).
Pf growth 96h = P. falciparum growth inhibition at 96 hours; AID 504834; hit rate 6.9% among 320,000; Potency, µM (titrated, usually from 28.7 µM), for inactives: top-dose activity change, negative = inhibition, hits mostly inhibitors; P. falciparum luciferase reporter growth, 96 h; note: potency is the fitted concentration of half-maximal effect; % is set by controls: 0 for no effect and ±100 for the full control effect
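P. falciparum expressing integrated firefly luciferase grown in erythrocytes (2% hematocrit, 0.05% parasitemia final) with compounds for 96 hours at 37 C, 5% CO2. Growth inhibition read as loss of luminescence after adding luciferase detection reagent.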
CHX counter = counter-screen for Shiga toxin inhibitors: cycloheximide protein synthesis inhibition. max response, %. cell reporter, cycloheximide protein synthesis inhibition counterscreen. AID 2314. hit rate 12% among 300,000; in the data active = max response mostly above about 13%, no sharp cut-off; inactive = mostly below about 14%; note: read at 38.3 µM for the half of the compounds with a filed dose; 0% is about no effect
Shiga inhibitor = blocks Shiga toxin action in Vero cells; AID 2315; hit rate 9.2% among 290,000; Vero cells, Shiga toxin protein synthesis inhibition reporter; inhibition, % at 38.7 µM; in the data active = inhibition mostly above about 28%, no sharp cut-off; inactive = mostly below about 43%; note: 0% is about no effect
LmPK inhibitor = inhibitors of Leishmania mexicana pyruvate kinase | Potency, µM (series often up to 57.5 µM), inactives show at the top dose activity change, negative = inhibition, most hits filed as inhibitors | AID 1721 | hit rate 0.37% among 290,000 | purified LmPK, Kinase-Glo ATP luminescence, 1 h; note: potency is the fitted concentration of half-maximal effect; % is set by controls: 0 for no effect and ±100 for the full control effect
Target sequence (Q27686 whole entry, looked up): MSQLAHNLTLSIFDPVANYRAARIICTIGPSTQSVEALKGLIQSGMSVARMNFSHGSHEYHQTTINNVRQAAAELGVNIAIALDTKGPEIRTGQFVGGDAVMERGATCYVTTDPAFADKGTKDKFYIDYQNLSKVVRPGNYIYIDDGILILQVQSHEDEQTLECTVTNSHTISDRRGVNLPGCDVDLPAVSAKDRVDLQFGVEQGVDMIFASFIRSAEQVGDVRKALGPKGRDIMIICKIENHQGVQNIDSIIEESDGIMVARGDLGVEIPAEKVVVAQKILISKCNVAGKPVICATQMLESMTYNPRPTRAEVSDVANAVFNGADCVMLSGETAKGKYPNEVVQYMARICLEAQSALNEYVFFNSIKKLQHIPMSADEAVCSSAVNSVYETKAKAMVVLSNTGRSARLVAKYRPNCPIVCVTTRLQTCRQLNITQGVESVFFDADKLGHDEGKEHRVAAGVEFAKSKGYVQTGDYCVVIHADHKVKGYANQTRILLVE
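In 50 mM imidazole pH 7.2 with 7 mM MgCl2, LmPK (0.1 nM) turned over PEP (0.5 mM) and ADP (0.1 mM) for 1 h at room temperature. Luciferase read-out of ATP.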
Pf growth 48h = P. falciparum growth inhibition at 48 hours (one generation); P. falciparum luciferase growth in erythrocytes, 48 h; Potency, µM (doses to about 28.7 µM), without a hit: top-dose activity change, negative = inhibition, hits mostly inhibitors; hit rate 5.9% among 310,000; note: potency is the fitted concentration of half-maximal effect; % is set by controls: 0 for no effect and ±100 for the full control effect
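Growth was read as firefly luciferase luminescence after a 48 h, 37 C, 5% CO2 exposure of compounds to reporter-bearing P. falciparum cultures (0.1% parasitemia, 2% hematocrit final) in Albumax-supplemented RPMI 1640.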
* = called active by the depositor; ? = inconclusive; / = no result given; + = active, no number; [ ] = dose if it differs, or a comment. Shown are actives, neighbours in structure and some others; about 22% of the full set was active somewhere. Unless noted, calls come from the whole dose curve; as a rule, active = well fitted inhibition curve with a large enough effect; inconclusive = small, poorly fitted or top-dose-only effect, or another doubt; inactive = no such curve, though single readings can be large or run the other way.

SMILES	Pf growth 96h	CHX counter	Shiga inhibitor	LmPK inhibitor	Pf growth 48h
COc1ccc(S(=O)(=O)N2Cc3ccccc3CC2C(=O)Nc2nccs2)cc1 (centres undefined)	188.1%	28.6*	74.8*	0.7%	168.2%
CS(=O)(=O)n1nc(OC(=O)c2cccc3ccccc23)cc1N	5.22µM*	63.1*	72.1*	7.2%	20.3%
Cc1cc(F)ccc1S(=O)(=O)N1CCCOC1CNC(=O)C(=O)NC1CCCCC1 (centres undefined)	2.1%	1.3	-0.9	-9.5%	1.0%
Cc1nn(CCc2n[nH]c(=S)n2-c2ccc(F)c(Cl)c2)c(C)c1[N+](=O)[O-]	10.0%	-2.6	-10.0	?	31.7%
CCOC(=O)c1cc2c(=O)n3ccccc3nc2n(Cc2ccco2)c1=NC(=O)c1cccnc1	?	-2.6	-21.8	-0.6%	?
Cc1ccccc1C(=O)NC(C(=O)Nc1nc2c(s1)CCCC2)C(C)C (centres undefined)	4.65µM*	17.3*	31.1*	1.0%	?
CC(=O)O[C@H]1C[C@H](O[C@H]2[C@@H](O)CC(O[C@H]3[C@@H](O)C[C@H](O[C@H]4CC[C@@]5(C)[C@H](CC[C@@H]6[C@@H]5CC[C@]5(C)[C@@H](C7=CC(=O)OC7)CC[C@]65O)C4)O[C@@H]3C)O[C@@H]2C)O[C@H](C)[C@H]1O[C@@H]1O[C@H](CO)[C@@H](O)[C@H](O)[C@H]1O (some centres undefined)	4.78µM*	/	/	/	?
CC(=O)c1cccc(NC(=S)Nc2ccc(F)cc2)c1	39.3%	13.0*	18.9	2.2%	400.5%
Cc1cccc(-c2csc(N3CCC(C(N)=O)CC3)n2)c1	14.4%	/	/	/	?
CSc1nnc(C)c(=O)n1COC(=O)c1ccc(S(=O)(=O)N2CCCC2)cc1	?	-1.1	-1.0	-2.6%	-6.1%
CNC(=O)c1cc(Nc2nnc(-c3ccc(C)c(S(N)(=O)=O)c3)c3ccccc23)ccc1OC	29.9%	62.0	11.9	3.3%	-21.8%
Cc1ccc2c(-c3csc(N)n3)c[nH]c2c1	?	5.9	3.9	-5.2%	?
CCCCc1c(C)[nH]c(=S)[nH]c1=O	8.3%	-3.5	-12.2	4.6%	-3.2%
CC(=O)c1ccc(NC(=O)c2noc(C)c2[N+](=O)[O-])cc1	22.6%	31.2*	63.1*	-1.5%	-2.2%
COc1cnc(-c2ccccn2)nc1Oc1cccc(Cl)c1	2.62µM*	-0.6	-8.1	1.0%	?
Cc1cc(C)cc(C(=O)Nc2cccnc2Cl)c1	-6.2%	-4.3	-4.9	-3.8%	17.4%
Cc1cc(C(F)(F)F)nc(SCC(=O)Nc2c(C)n(C)n(-c3ccccc3)c2=O)n1	-20.9%	-3.4	-16.9	-3.2%	15.7%
CCOC(=O)c1c(C)[nH]c(C(=O)CN(C)CC(=O)Nc2ccccc2Cl)c1C	-5.9%	/	/	/	?
Cc1ccc(C)c(NC(=O)Nc2ccc3c(c2)OCO3)c1	50.8%	47.3*	55.5*	-0.2%	169.2%
CCN(CC)S(=O)(=O)c1ccccc1/C=N\O	-7.2%	29.1*	46.4	3.3%	69.7%
COc1ccc(COc2ccsc2C(=O)Nc2ccc(Cl)cc2)cc1	?	7.5	15.2	4.8%	?
CN1CCc2c(sc(NC(=O)c3ccc([N+](=O)[O-])o3)c2C(N)=O)C1	?	27.4*	25.5*	1.8%	?
CCOc1ccccc1N1CC(C(=O)Nc2c(C)n(C)n(-c3ccccc3)c2=O)CC1=O (centres undefined)	-10.4%	-3.4	-17.9	-12.5%	28.5%
C/C(=N\NC(=O)c1cccc(C)c1O)c1ccc(NC(=O)Cc2ccccc2)cc1	17.2%	39.2*	45.3*	-2.2%	5.4%
Cc1ccc(-c2noc(C3CCCN(C(=O)C4CCCCC4)C3)n2)o1 (centres undefined)	1.04µM*	23.6*	65.9	-4.8%	/
SMILES	Pf growth 96h	CHX counter	Shiga inhibitor	LmPK inhibitor	Pf growth 48h
CCN(CC)CCc1nc(-c2ccccc2)no1	34.5%	/	/	/	5.2%
Cc1ccc(-c2nc(N3CCN(S(=O)(=O)c4ccc(F)cc4)CC3)c3ccc(Cl)cc3n2)cc1	/	-7.0	-16.7	/	/
Cc1ccc(C(=O)Nc2ccccc2C(N)=O)o1	/	36.9*	105.5*	-13.9%	72.8%
CCC(C)NC(=O)c1ccc(NC(=O)CC2SC(N3CCCC3)=NC2=O)cc1 (centres undefined)	?	/	/	/	2.2%
Clc1ccc(-c2nnc(SCc3nc4ccccc4[nH]3)o2)c(Cl)c1	-12.7%	17.4*	32.2	-3.0%	4.4%
O=C(c1c(F)cccc1F)N(Cc1ccccn1)C1CC1	/	23.8*	56.5	0.1%	0.0%
CC1=NOC(=O)/C1=C\c1ccc(-c2cccc(Cl)c2)o1	81.1%	26.2	13.7	4.0%	43.5%
Cc1ccc2nc(NC(=O)C3CCN(S(=O)(=O)c4cc([N+](=O)[O-])ccc4Cl)CC3)sc2c1	?	12.6*	+	0.3%	-0.6%
COc1ccc(COC(=O)C2=C(C)NC(=O)NC2c2ccc(O)c(OC)c2)cc1 (centres undefined)	10.4µM*	-3.9	-4.7	11.2%	/
